Compound activity deposited in PubChem BioAssay by National Center for Advancing Translational Sciences (NCATS).
Shown are actives, neighbours in structure and some others; about 2.3% of the full set was active somewhere.
TRPV1 agonist: human TRPV1 agonism; AID 540275; actives 0.19% (n = 320,000); Q8NER1; activation, % at 8.33 µM; TRPV1-expressing cells, Fluo-8 calcium influx, agonist mode; in the data active means activation above about 80%; inconclusive means between about 30% and that limit
Target sequence (Q8NER1 whole entry, looked up): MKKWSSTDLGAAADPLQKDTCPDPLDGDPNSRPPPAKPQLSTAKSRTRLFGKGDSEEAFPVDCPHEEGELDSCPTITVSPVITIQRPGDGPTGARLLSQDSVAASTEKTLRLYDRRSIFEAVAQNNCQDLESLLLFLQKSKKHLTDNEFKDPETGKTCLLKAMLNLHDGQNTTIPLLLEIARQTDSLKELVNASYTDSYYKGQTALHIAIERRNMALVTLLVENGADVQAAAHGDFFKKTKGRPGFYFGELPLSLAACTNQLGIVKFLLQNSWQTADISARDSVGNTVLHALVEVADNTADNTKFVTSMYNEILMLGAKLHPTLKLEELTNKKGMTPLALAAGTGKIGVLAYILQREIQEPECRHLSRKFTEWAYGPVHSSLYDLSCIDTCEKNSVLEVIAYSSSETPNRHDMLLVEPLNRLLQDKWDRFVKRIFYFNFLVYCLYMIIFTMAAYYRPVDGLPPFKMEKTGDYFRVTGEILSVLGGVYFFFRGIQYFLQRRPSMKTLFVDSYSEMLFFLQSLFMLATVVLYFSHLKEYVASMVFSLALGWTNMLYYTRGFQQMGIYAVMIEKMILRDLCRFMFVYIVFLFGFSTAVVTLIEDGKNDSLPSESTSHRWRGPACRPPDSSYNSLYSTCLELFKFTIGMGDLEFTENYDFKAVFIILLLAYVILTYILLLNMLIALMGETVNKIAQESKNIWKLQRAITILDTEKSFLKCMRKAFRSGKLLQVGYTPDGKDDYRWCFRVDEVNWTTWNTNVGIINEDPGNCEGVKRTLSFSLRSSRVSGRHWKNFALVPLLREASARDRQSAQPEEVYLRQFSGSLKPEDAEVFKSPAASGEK
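Cells expressing TRPV1 were dye-loaded with Fluo-8 and read kinetically: 10 s baseline, 3 min after compound (agonist portion), then 2 min after EC20 capsaicin (allosteric enhancer portion). Calcium-bound dye fluorescence at 480/520 nm.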
TRPV1 potentiator: human TRPV1 potentiation; Q8NER1; TRPV1-expressing cells, Fluo-8 calcium influx, capsaicin EC20 potentiation; potentiation, % at 8.33 µM; actives 0.02% (n = 320,000); in the data active means potentiation above about 80%; inconclusive means between about 30% and that limit
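TRPV1-expressing cells were cultured overnight at 35.5C and loaded with Fluo-8 calcium dye for 40 to 90 min at room temperature. After a 10 s baseline, compound was added and calcium influx was read kinetically for 3 min (ex 480/em 520 nm).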
ELG1 repair inh: blocks ELG1-dependent DNA repair in HEK293T cells | HEK293T ELG1-luciferase reporter, luminescence, 16 h; DNA damage induced by 5-fluorouridine | Potency, µM (highest dose often 46.1 µM), usual class: inhibitors | actives 2.3% (n = 330,000) | AID 504467; further: nearly all actives have a fitted effect of over 55% in size
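Luminescence from the luciferase reporter, measured 30 min after ONE-Glo reagent at room temperature, was the read-out. Beforehand, 2,000 cells per well were exposed for 16 hr at 37 °C to 5-fluorouridine together with compound or vehicle.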
Giardia killer: kills Giardia lamblia; actives 0.15% (n = 340,000); activity change, % at 7.66 µM, hits read low; AID 540267; Giardia lamblia trophozoite viability; in the data active means activity change below about -80%; inconclusive means between about -30% and that limit;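 further: parasites exposed to compound for two days anaerobically before the ATP read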
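Killing of trophozoites was scored by loss of ATP luminescence after a 48 hrs anaerobic exposure to compounds at 37 deg C, using 100 cells per well.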
FUS yeast rescue: FUS proteinopathy suppression in yeast; S. cerevisiae FUS-expressing, growth rescue, OD600, 24 h; Potency, µM (series often up to 76.6 µM), actives largely listed as activators; actives 0.24% (n = 390,000); AID 1347120; further: nearly all actives have a fitted effect of over 55% in size
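Restored growth of FUS-toxic S. cerevisiae, read as 600 nm absorbance after 24 h at 30C in galactose medium (starting OD 0.005). Controls CP55940 and DMSO.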
A number is an active result; i = inactive; ? = inconclusive; nt = no result shown. Unless noted, the call rests on the fitted dose curve; in most records, active means well fitted curve in the direction sought with a large enough effect; inconclusive means small, poorly fitted or top-dose-only effect, or another doubt; inactive means no such curve, though single readings can be large; an effect the other way counts as inactive or inconclusive.

SMILES	TRPV1 agonist	TRPV1 potentiator	ELG1 repair inh	Giardia killer	FUS yeast rescue
COc1ccc(Nc2nc(N3CCCCC3)nc3ccccc23)c(OC)c1	i	i	23µM	i	i
O=C(NCc1ccc(Cl)cc1)C(=O)NCC(c1cccnc1)N1CCN(c2ccccc2)CC1 (stereo not drawn)	nt	nt	nt	nt	i
CC1CCc2onc(C(=O)N3CCN(c4ccc(F)cc4)CC3)c2C1 (stereo not drawn)	nt	nt	nt	nt	i
Cc1cnc(NC(=O)NCC2CCCC(CNC(=O)Nc3ncc(C)s3)C2)s1 (stereo not drawn)	i	i	20.6µM	i	i
CC(=O)N1c2ccc(S(=O)(=O)N3CCC(C(=O)NCc4ccccc4Cl)CC3)cc2CC1C (stereo not drawn)	i	i	23µM	i	i
Cn1c(=O)c2[nH]c(N=NN3CCCCC3)nc2n(C)c1=O	nt	nt	nt	i	i
CCOC(=O)/C(=C/c1c(C)n(C)c2ccc([N+](=O)[O-])cc12)C(C)=O	i	i	13µM	i	i
COc1cccc(CNC(=O)CCc2nnc3n(C)c(=O)c4sccc4n23)c1	nt	nt	nt	nt	i
Cc1ncc(CO)c(/C=N/NC(=O)c2ccc(O)cc2)c1O	i	i	i	i	nt
COc1cc(Cl)c(C)cc1NC(=O)c1cnc2c(-c3cccc(C)c3)c(C)nn2c1C	nt	nt	nt	nt	i
COc1cc(CC(=O)Nc2nc(C)cs2)cc(OC)c1OC	i	i	14.6µM	i	i
Cc1cccc(Cn2nnc3c(=O)[nH]c(C4CCCN(C(=O)c5ccc(C(C)(C)C)cc5)C4)nc32)c1 (stereo not drawn)	nt	nt	nt	nt	22.4µM
CCn1cc(C(=O)NCCCN(C)c2ccccc2)c(=O)c2cc(S(=O)(=O)N(C)C)ccc21	?	i	?	i	i
CC(C)(C)OC(=O)[C@H](Cc1ccccc1)NC(=O)c1[nH]cnc1C(=O)Nc1ccc(Cl)cc1	?	i	?	i	?
O=C(Nc1ccc([N+](=O)[O-])cc1Cl)c1cc(Cl)ccc1O	i	i	?	?	i
COc1ccc(NC(=O)CN2C(=O)C3(SCC(=O)N3c3cccc(OC)c3)c3ccccc32)cc1 (stereo not drawn)	nt	nt	nt	nt	i
CC(=O)Nc1ccc(Nc2nc(-c3sc(NC(C)=O)nc3C)cs2)cc1	i	i	23µM	i	?
O=C(c1ccccc1)c1ccc(N2CCOCC2)c(NC(=O)c2ccco2)c1	?	i	16µM	i	i
CC(C)Oc1ccc(CNC(=O)c2cc3ccccn3n2)cc1	nt	nt	nt	nt	i
Cn1c(-c2c(N)n(CCc3ccccc3)c3nc4ccccc4nc23)nc2ccccc21	i	i	9.2µM	i	?
O=C(COC(=O)Cc1c[nH]c2ccccc12)Nc1cc(S(=O)(=O)N2CCOCC2)ccc1Cl	nt	nt	i	i	35µM
Cc1ccc(NC(=O)CSc2nnc(-c3cccnc3)s2)cc1	i	i	i	i	nt
O=[N+]([O-])c1ccc(/C=N/NC(=S)Nc2ccc(Cl)cc2Cl)s1	i	i	8.2µM	?	i
COC(=O)[C@]12C[C@H](CC(=O)NCCCCc3ccccc3)C(=O)N(Cc3ccc4c(c3)OCO4)C1=C[C@H](C(C)C)O[C@@H]2C1CC1	nt	nt	nt	nt	8.9µM
CCSc1nc(-c2ccccc2)nc(C(Cl)Cl)n1	i	i	18µM	i	i
SMILES	TRPV1 agonist	TRPV1 potentiator	ELG1 repair inh	Giardia killer	FUS yeast rescue
O=C(Nc1ccc(N2CCN(C(=O)c3ccccc3)CC2)cc1)c1cc([N+](=O)[O-])ccc1N1CCOCC1	i	i	i	i	35µM
CC(=O)c1cccc(NC(=O)COc2ccccc2C(=O)c2cc(C#N)c(=O)n(C3CCCCC3)c2)c1	i	i	10µM	i	i
CC(=O)Nc1ccc(S(=O)(=O)N2CCN=C2c2ccccc2)cc1	i	i	8.2µM	i	i
CC(C)CC(COCc1ccc(Cl)cc1)N1CCN(C(=O)c2cccc(C(F)(F)F)c2)CCC1=O (stereo not drawn)	?	i	i	i	31.6µM
COc1ccccc1C(=O)Nc1nc2ccccc2s1	i	?	?	?	i
Cc1ccc(NC(=O)c2ccc([N+](=O)[O-])s2)cc1S(=O)(=O)N1CCOCC1	nt	nt	6.51µM	?	i
CCOc1ccc(-c2nc(-c3cccnc3)no2)cc1	i	i	?	i	i
Cc1ccc(O)c(C(=O)c2cnc3c(c2)COc2ccccc2-3)c1	i	i	16.4µM	i	i
CCCOC(=O)c1ccc(Nc2nc3ccccc3nc2-n2nc(C)cc2C)cc1	nt	nt	nt	nt	i
CS(=O)(=O)N(CCC#N)Cc1ccc(/C=C2\C(=O)Nc3ccccc32)o1	i	i	7.3µM	i	i
COCCNc1nnnc2c1sc1nc(N3CCOCC3)c3c(c12)CC(C)(C)OC3	i	?	4.1µM	i	i
CC(C)=C(NC(=O)c1ccccc1)C(=O)N1CCOCC1	i	i	i	i	i
Cc1c(C(=O)N2CCOCC2)oc2ccc(S(=O)(=O)N3CCCC3)cc12	i	i	?	i	i
COc1cc(CNC(=O)CCCC/C=C\C(C)C)ccc1O	80	i	nt	nt	nt
COC(=O)[C@]12CCCCC=C1N(CCc1ccc(OC)c(OC)c1)C(=O)[C@H](CC(=O)NCCCCc1ccccc1)C2	nt	nt	nt	nt	8.9µM
O=C(Nc1ncc([N+](=O)[O-])s1)c1ccco1	i	i	?	-90	i
COc1c(Cl)cc(Cl)cc1/C=N/NC(=O)c1nnn(-c2nonc2N)c1CN1CCC(C)CC1	i	i	i	i	i
NC(=O)c1ccc(N2CCN(c3ccccc3O)CC2)c([N+](=O)[O-])c1	i	i	16µM	i	i
CCOc1ccccc1NC(=O)CCn1c(-c2ccc(OC)cc2)cc(C(C)=O)c1C	nt	nt	nt	nt	i
CCc1ccccc1NC(=S)/N=C(\N)Nc1nc(C)c2cc(C)ccc2n1	i	i	20.6µM	i	nt
COc1ccccc1/C=C/c1nc(C#N)c(N2CCN(c3ccccc3)CC2)o1	nt	nt	nt	nt	i
COc1ccc(N2CCN(C(=O)c3ccc4c(c3)CCN4S(=O)(=O)c3ccccc3)CC2)cc1	i	i	i	i	?
COC(=O)c1ccc(NC(=O)CSc2ccc(-c3sc(-c4ccccc4)nc3C)nn2)cc1	nt	nt	nt	nt	i
Cc1cc(C)c2oc(C(=O)NCCc3ccc(S(N)(=O)=O)cc3)cc(=O)c2c1	i	i	i	i	i
CCOC(=O)c1cccc(NC(=O)c2cc3c(Cl)nc4ccc(C)cc4c3s2)c1	nt	nt	nt	nt	i
CN(c1cccc(NC(=O)CN(c2ccc(Cl)c(Cl)c2)S(=O)(=O)c2ccccc2)c1)S(C)(=O)=O	i	i	16.4µM	i	nt
CCC1CCc2c(sc(NC(=O)C3c4ccccc4Oc4ccccc43)c2C(=O)OC)C1 (stereo not drawn)	nt	nt	nt	nt	i
O=C(c1ccc(=O)n(Cc2ccccc2)n1)N1CCN(C/C=C/c2ccccc2)CC1	i	i	16µM	i	i
